These results are taken from PubChem BioAssay (EPA / NIEHS).

Common to all, as to settings: mRNA level, 48 h; actives raise or lower the signal
Read-out in experiment [1]: Bcl-2 (BAX) gene, BAX (gene 581)
Nature of the experiment: LTEA_HepaRG_BAX: Life Technologies and Expression Analysis (LTEA) Assay for Bcl-2 (BAX) gene using HepaRG (AID 2283470). The method, boiled down: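 Differentiated HepaRG cells exposed 48 h in serum-free induction medium, eight half-log concentrations from 100 uM, in duplicate, 0.5% DMSO vehicle. BAX mRNA by TaqMan qRT-PCR, normalised to ACTB, GAPDH and POLR2A.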

Read-out in experiment [2]: adenosine kinase (ADK) gene, ADK (gene 132)
Nature of the experiment: LTEA_HepaRG_ADK: Life Technologies and Expression Analysis (LTEA) Assay for adenosine kinase (ADK) gene using HepaRG (AID 2283471). The method, boiled down: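 ADK expression quantified by qRT-PCR, normalised to three housekeeping genes, after 48 h exposure of HepaRG cells to eight concentrations (top 100 uM, half-log steps, duplicate, 0.5% DMSO). Up- or down-regulation fitted relative to vehicle.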

Read-out in experiment [3]: Alpha-fetoprotein (AFP) gene, AFP (gene 174)
Nature of the experiment: LTEA_HepaRG_AFP: Life Technologies and Expression Analysis (LTEA) Assay for Alpha-fetoprotein (AFP) gene using HepaRG (AID 2283472). The method, boiled down: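 Differentiated human HepaRG cells exposed 48 h in serum-free induction medium, 8-point half-log series from 100 uM in 0.5% DMSO, duplicate. AFP mRNA by qRT-PCR, normalized to ACTB, GAPDH, POLR2A; bidirectional fit vs DMSO.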

Read-out in another experiment: BCL2L11 (gene 10018)
Briefly: LTEA_HepaRG_BCL2L11: Life Technologies and Expression Analysis (LTEA) Assay for Bcl-2 (BCL2L11) gene using HepaRG (AID 2283473). The method, boiled down:
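Differentiated human HepaRG cells were exposed 48 h in serum-free induction medium to eight half-log concentrations up to 100 uM in 0.5% DMSO, in duplicate. BCL2L11 mRNA was quantified by TaqMan qRT-PCR, normalized to ACTB, GAPDH and POLR2A; induction or repression fitted versus DMSO.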

Read-out in experiment [4]: Apolipoprotein A-V (APOA5) gene, APOA5 (gene 116519)
Briefly: LTEA_HepaRG_APOA5: Life Technologies and Expression Analysis (LTEA) Assay for Apolipoprotein A-V (APOA5) gene using HepaRG (AID 2283474). The method, boiled down: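 Differentiated HepaRG cells in serum-free induction medium, exposed 48 h in duplicate to eight half-log concentrations topping at 100 uM (0.5% DMSO). APOA5 mRNA by Fluidigm TaqMan qRT-PCR, normalized to ACTB, GAPDH and POLR2A; bidirectional fit versus DMSO.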

Read-out in experiment [5]: Bcl-2 (BID) gene, BID (gene 637)
Briefly: LTEA_HepaRG_BID: Life Technologies and Expression Analysis (LTEA) Assay for Bcl-2 (BID) gene using HepaRG (AID 2283476). In short, it runs like this: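 Gene expression by qRT-PCR in HepaRG cells after 48 h exposure, duplicate wells, eight half-log concentrations topping at 100 uM in 0.5% DMSO. Normalized to ACTB, GAPDH, POLR2A; bidirectional fitting relative to DMSO.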

Read-out in the next experiment: Caspase-3 (Homo sapiens) (UniProt P42574)
Nature of the experiment: LTEA_HepaRG_CASP3: Life Technologies and Expression Analysis (LTEA) Assay for cysteine-aspartic acid protease (CASP3) using HepaRG (AID 2283477). In short, it runs like this: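 Differentiated HepaRG cells, plated 48 h, were treated in duplicate in serum-free induction medium for 48 h with eight half-log concentrations up to 100 uM in 0.5% DMSO. CASP3 mRNA measured by qRT-PCR, normalized to ACTB, GAPDH, POLR2A.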

Read-out in experiment [6]: Cytochrome P450 (CYP24A1), CYP24A1 (gene 1591)
Briefly: LTEA_HepaRG_CYP24A1: Life Technologies and Expression Analysis (LTEA) Assay for Cytochrome P450 (CYP24A1) using HepaRG (AID 2283478). The method, boiled down:
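HepaRG cells plated 48 h, then exposed in duplicate in serum-free induction medium for 48 h to 8-point half-log series from 100 uM in 0.5% DMSO. CYP24A1 mRNA by Fluidigm qRT-PCR, normalized to ACTB, GAPDH, POLR2A; bidirectional fit versus DMSO.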

Read-out in experiment [7]: cysteine-aspartic acid protease (CASP8), CASP8 (gene 841)
Nature of the experiment: LTEA_HepaRG_CASP8: Life Technologies and Expression Analysis (LTEA) Assay for cysteine-aspartic acid protease (CASP8) using HepaRG (AID 2283480). In short, it runs like this:
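Differentiated HepaRG cells in serum-free induction medium, 48 h exposure, eight-point half-log series from 100 uM in 0.5% DMSO, duplicates. CASP8 mRNA by qRT-PCR, normalized to ACTB, GAPDH, POLR2A; bidirectional fit versus DMSO.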

Read-out in experiment [8]: Cytochrome P450 (CYP2B6), CYP2B6 (gene 1555)
Nature of the experiment: LTEA_HepaRG_CYP2B6: Life Technologies and Expression Analysis (LTEA) Assay for Cytochrome P450 (CYP2B6) using HepaRG (AID 2283481). In short, it runs like this:
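Differentiated human HepaRG cells in serum-free induction medium, dosed in duplicate for 48 h over 8 half-log concentrations topping at 100 uM (0.5% DMSO). CYP2B6 mRNA measured by TaqMan qRT-PCR, normalized to ACTB, GAPDH, POLR2A; bidirectional fit versus DMSO.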

Read-out in experiment [9]: Cytochrome P450 2C19 (Homo sapiens) (UniProt P33261)
Briefly: LTEA_HepaRG_CYP2C19: Life Technologies and Expression Analysis (LTEA) Assay for CYP2C19 using HepaRG (AID 2283482). In short, it runs like this: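 Differentiated HepaRG cells in serum-free induction medium exposed 48 h in duplicate, 8 concentrations from 100 uM by half-log steps in 0.5% DMSO. CYP2C19 mRNA measured by TaqMan qRT-PCR, normalized to ACTB, GAPDH, POLR2A. Bidirectional fit versus DMSO.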

Read-out in the next experiment: CYP2C8 (gene 1558)
Briefly: LTEA_HepaRG_CYP2C8: Life Technologies and Expression Analysis (LTEA) Assay for CYP2C8 using HepaRG (AID 2283483). The method, boiled down:
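Differentiated HepaRG cells in serum-free induction medium exposed 48 h in duplicate to 8 half-log concentrations from 100 uM in 0.5% DMSO. CYP2C8 mRNA by qRT-PCR normalized to ACTB, GAPDH, POLR2A; bidirectional fit versus DMSO.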

Read-out in the next experiment: CYP2C9 (gene 1559)
Briefly: LTEA_HepaRG_CYP2C9: Life Technologies and Expression Analysis (LTEA) Assay for CYP2C9 using HepaRG (AID 2283484). The method, boiled down:
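Differentiated human HepaRG cells in serum-free induction medium were exposed 48 h to chemicals in 8-point half-log series from 100 uM (0.5% DMSO), in duplicate. CYP2C9 mRNA was measured by qRT-PCR, normalized to ACTB/GAPDH/POLR2A, with bidirectional fitting versus DMSO.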

Read-out in a further experiment: CYP2E1 (gene 1571)
Nature of the experiment: LTEA_HepaRG_CYP2E1: Life Technologies and Expression Analysis (LTEA) Assay for CYP2E1 using HepaRG (AID 2283485). In short, it runs like this:
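HepaRG cells, plated 48 h, then exposed 48 h in serum-free induction medium to eight half-log concentrations from 100 uM in 0.5% DMSO, duplicate. CYP2E1 mRNA by qRT-PCR, normalized to ACTB/GAPDH/POLR2A; bidirectional fit versus DMSO.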

Read-out in experiment [10]: Cytochrome P450 3A4 (Homo sapiens) (UniProt P08684)
Briefly: LTEA_HepaRG_CYP3A4: Life Technologies and Expression Analysis (LTEA) Assay for CYP3A4 using HepaRG (AID 2283487). The method, boiled down:
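Differentiated HepaRG cells, plated 48 h, then dosed 48 h in serum-free induction medium with 0.5% DMSO, 8 half-log concentrations up to 100 uM, duplicate. CYP3A4 mRNA by qRT-PCR, normalized to ACTB/GAPDH/POLR2A; bidirectional fit versus DMSO.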

Read-out in experiment [11]: DNA damage-inducible transcript 3 (DDIT3), DDIT3 (gene 1649)
Briefly: LTEA_HepaRG_DDIT3: Life Technologies and Expression Analysis (LTEA) Assay for DNA damage-inducible transcript 3 (DDIT3) using HepaRG (AID 2283488). The method, boiled down:
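HepaRG cells, 48 h after plating, exposed 48 h in serum-free induction medium to 8 half-log concentrations up to 100 uM in 0.5% DMSO, in duplicate. DDIT3 mRNA measured by TaqMan qRT-PCR, normalized to ACTB, GAPDH and POLR2A. Fitted bidirectionally against DMSO.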

Read-out in experiment [12]: Pro-epidermal growth factor (Homo sapiens) (UniProt P01133)
Nature of the experiment: LTEA_HepaRG_EGF: Life Technologies and Expression Analysis (LTEA) Assay for Epidermal growth factor (EGF) using HepaRG (AID 2283489). The method, boiled down:
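HepaRG cells (~100,000/well, 48 h pre-culture) exposed in duplicate for 48 h in serum-free induction medium to 8 half-log concentrations up to 100 uM in 0.5% DMSO. EGF mRNA by qRT-PCR, normalized to ACTB/GAPDH/POLR2A; bidirectional fit versus DMSO.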

Read-out in experiment [13]: Apoptosis regulator Bcl-2 (Homo sapiens) (UniProt P10415)
Briefly: LTEA_HepaRG_BCL2: Life Technologies and Expression Analysis (LTEA) Assay for Bcl-2 gene using HepaRG (AID 2283475). In short, it runs like this:
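Differentiated human HepaRG cells in serum-free induction medium exposed 48 h, in duplicate, to 8-point half-log series from 100 uM in 0.5% DMSO. BCL2 mRNA by qRT-PCR (TaqMan/Fluidigm), normalized to ACTB, GAPDH, POLR2A; bidirectional fit against DMSO.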

Read-out in another experiment: CYP4A11 (gene 1579)
Briefly: LTEA_HepaRG_CYP4A11: Life Technologies and Expression Analysis (LTEA) Assay for CYP4A11 using HepaRG (AID 2283486). In short, it runs like this:
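Differentiated HepaRG cells, 48 h after plating, exposed in duplicate for 48 h to 8 half-log concentrations up to 100 uM in 0.5% DMSO in serum-free induction medium. CYP4A11 mRNA measured by TaqMan qRT-PCR, normalized to ACTB, GAPDH and POLR2A.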

Activity calls are given as the source filed them. The calls were made as follows: active = hit-call score of the fitted dose curve at least 0.9, where 1 is the maximum; inactive = score below 0.9.

Cytochrome P450 2C19 (Homo sapiens), sequence (P33261 whole entry, looked up): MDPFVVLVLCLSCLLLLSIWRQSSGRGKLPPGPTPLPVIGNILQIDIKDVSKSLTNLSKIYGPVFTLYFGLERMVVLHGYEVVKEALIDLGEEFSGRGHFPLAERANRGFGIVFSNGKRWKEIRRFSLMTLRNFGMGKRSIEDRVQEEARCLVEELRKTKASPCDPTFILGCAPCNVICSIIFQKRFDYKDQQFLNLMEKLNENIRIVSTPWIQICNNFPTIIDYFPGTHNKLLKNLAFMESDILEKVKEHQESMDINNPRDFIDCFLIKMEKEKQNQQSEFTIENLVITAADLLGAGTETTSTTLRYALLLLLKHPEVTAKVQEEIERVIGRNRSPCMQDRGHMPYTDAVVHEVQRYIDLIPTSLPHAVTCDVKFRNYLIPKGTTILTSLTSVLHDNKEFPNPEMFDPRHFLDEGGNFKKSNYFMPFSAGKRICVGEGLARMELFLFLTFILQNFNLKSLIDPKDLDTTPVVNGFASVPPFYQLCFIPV
Cytochrome P450 3A4 (Homo sapiens), sequence (P08684 whole entry, looked up): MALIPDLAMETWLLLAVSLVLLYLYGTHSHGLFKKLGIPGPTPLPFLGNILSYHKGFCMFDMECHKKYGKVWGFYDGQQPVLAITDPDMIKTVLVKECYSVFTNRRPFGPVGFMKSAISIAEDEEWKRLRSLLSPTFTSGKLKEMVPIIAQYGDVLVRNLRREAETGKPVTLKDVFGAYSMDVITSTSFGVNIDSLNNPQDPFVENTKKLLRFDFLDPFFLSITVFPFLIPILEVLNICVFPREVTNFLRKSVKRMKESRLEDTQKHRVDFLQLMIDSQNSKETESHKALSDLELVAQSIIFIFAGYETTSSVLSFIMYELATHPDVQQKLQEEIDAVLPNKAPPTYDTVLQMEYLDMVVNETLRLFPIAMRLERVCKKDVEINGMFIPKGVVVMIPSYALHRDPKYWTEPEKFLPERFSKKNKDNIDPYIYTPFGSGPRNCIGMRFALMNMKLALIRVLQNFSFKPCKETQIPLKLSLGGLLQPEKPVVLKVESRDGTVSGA
Apoptosis regulator Bcl-2 (Homo sapiens), sequence (P10415 whole entry, looked up): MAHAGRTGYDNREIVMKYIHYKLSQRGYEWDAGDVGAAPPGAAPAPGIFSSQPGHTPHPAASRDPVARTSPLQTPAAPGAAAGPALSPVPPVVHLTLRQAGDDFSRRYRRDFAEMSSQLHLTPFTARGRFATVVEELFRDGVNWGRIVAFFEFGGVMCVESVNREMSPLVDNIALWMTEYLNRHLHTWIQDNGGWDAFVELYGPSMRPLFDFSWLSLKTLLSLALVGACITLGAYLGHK
Caspase-3 (Homo sapiens), sequence (P42574 whole entry, looked up): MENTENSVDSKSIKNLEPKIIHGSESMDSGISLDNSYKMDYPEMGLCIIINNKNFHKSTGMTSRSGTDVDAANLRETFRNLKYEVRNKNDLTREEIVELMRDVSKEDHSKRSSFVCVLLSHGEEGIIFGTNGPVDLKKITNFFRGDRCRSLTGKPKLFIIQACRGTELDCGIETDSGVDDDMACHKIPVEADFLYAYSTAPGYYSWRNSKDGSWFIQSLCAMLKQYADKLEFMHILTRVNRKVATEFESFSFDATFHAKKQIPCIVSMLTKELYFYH

For orientation: AC50 means the concentration giving half of the maximal activity seen. With `N#Cc1c[nH]cc1-c1cccc2c1OC(F)(F)O2`, the AC50 in experiment [1] was 23.3 µM (active); in experiment [3], 73.3 µM (active); in the experiment with BCL2L11 (gene 10018), 20.9 µM (active); in experiment [8] it was 32 µM (active); in experiment [9] it was 93.5 µM (active); with CYP2C9 (gene 1559), 50 µM (active). Besides, the concentration at half-maximal activity (AC50) was 76 µM (active) with CYP2E1 (gene 1571) and 9.76 µM (active) in [10]. Moreover, the outcome (in experiment [2]; in experiment [4]; in experiment [5]; in the experiment with Caspase-3 (Homo sapiens); in experiment [6]; in experiment [7]) was inactive. In addition, the compound was classed as inactive (with CYP2C8 (gene 1558); in [11]; in [12]).

For the compound `COc1ccc(-c2ccccc2)cc1NNC(=O)OC(C)C`, the compound was classed as inactive (in experiment [1]; in [2]; in [3]; with BCL2L11 (gene 10018); in experiment [4]; in [13]). In addition, the result (in experiment [5]; with Caspase-3 (Homo sapiens); in [6]; in experiment [7]; in experiment [8]; in experiment [9]) was inactive. Besides, the result (in the experiment with CYP2C8 (gene 1558); with CYP2C9 (gene 1559); in the experiment with CYP2E1 (gene 1571); in [10]; in [11]; in [12]) was inactive.

Take `CCC(C)n1c(=O)[nH]c(C)c(Br)c1=O` (stereo not drawn): the call (in experiment [1]; in experiment [2]; in experiment [4]; in experiment [13]; in experiment [5]; in the experiment with Caspase-3 (Homo sapiens)) was inactive. For the same compound, the result (in experiment [6]; in experiment [7]; in [9]; with CYP2C9 (gene 1559); in [10]; in [12]) was inactive. In addition, the AC50 was 35.5 µM (active) in [3]; 20.7 µM (active) with BCL2L11 (gene 10018); 1.19 µM (active) in experiment [8]; 20.6 µM (active) with CYP2E1 (gene 1571); 13.5 µM (active) with CYP4A11 (gene 1579).

As for `CNC(=O)Oc1cccc2ccccc12`, the outcome (in [1]; in experiment [2]; in experiment [3]; with BCL2L11 (gene 10018); in [4]; in [13]) was inactive. In addition, the compound was classed as inactive (in experiment [5]; with Caspase-3 (Homo sapiens); in experiment [7]; in [9]; with CYP2C9 (gene 1559); in the experiment with CYP2E1 (gene 1571)). The compound was classed as inactive (with CYP4A11 (gene 1579); in experiment [10]; in experiment [11]; in [12]). Further, the AC50 in [6] was 0.0808 µM (active); in experiment [8], 25.6 µM (active).

With `CC(C)(C)C(=O)C(Oc1ccc(Cl)cc1)n1cncn1` (stereo not drawn), the call (in [1]; in [2]; in experiment [3]; in the experiment with BCL2L11 (gene 10018); in experiment [4]; in experiment [13]) was inactive. Also, the call (in experiment [5]; with Caspase-3 (Homo sapiens); in experiment [6]; in [7]; with CYP2C9 (gene 1559); in experiment [11]) was inactive. Also, the compound was called inactive in experiment [12]. In addition, the AC50 in experiment [8] was 5.18 µM (active); in [9], 10.7 µM (active); with CYP2C8 (gene 1558) it was 15.4 µM (active); with CYP2E1 (gene 1571) it was 31.1 µM (active); in experiment [10], 2.67 µM (active).
